FECH block – human FECH heme synthesis enzyme inhibition | P22830 | purified FECH, Ni-mesoporphyrin absorbance 550 nm | calls only at 10 µM (by protocol) | 3.3% of 20,000 active | AID 1671448;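 active = enzyme reaction rate more than 3 SD below the solvent-only control wells on the same plate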;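 also: lower slope than DMSO wells means FECH inhibition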
Target sequence (P22830 whole entry, looked up): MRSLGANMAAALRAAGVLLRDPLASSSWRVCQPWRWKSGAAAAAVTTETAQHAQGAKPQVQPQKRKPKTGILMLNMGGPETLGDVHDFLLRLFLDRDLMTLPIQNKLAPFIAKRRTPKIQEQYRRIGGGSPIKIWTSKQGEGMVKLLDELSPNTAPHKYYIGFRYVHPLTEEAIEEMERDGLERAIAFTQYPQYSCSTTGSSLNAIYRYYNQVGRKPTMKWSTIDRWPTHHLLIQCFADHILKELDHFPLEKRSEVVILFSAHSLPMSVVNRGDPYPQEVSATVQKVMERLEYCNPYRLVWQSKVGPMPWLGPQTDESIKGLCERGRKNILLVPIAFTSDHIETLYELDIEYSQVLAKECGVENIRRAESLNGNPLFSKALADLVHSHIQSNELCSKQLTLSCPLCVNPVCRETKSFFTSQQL
Numbers without * were called inactive; i = inactive; + = active, no number. Many of the other results were omitted from the sample, so hits are more common in it than they were.

SMILES	FECH block
CCc1csc(CNC(=O)Cn2cc(Cl)c(C)n2)n1	i
CCOc1ccc(NC(=O)NCCn2c(-c3ccncc3)nc3cccnc32)cc1	i
Cc1ccc(CN2CCN(CC(=O)Nc3ccc(F)cc3)S2(=O)=O)cc1	i
Cc1cnc(NCc2ccc(C(=O)N(C)C)o2)nc1N(C)C	i
Cn1nc(C(=O)NCc2ccc3[nH]c4c(c3c2)CCCC4)ccc1=O	i
CCOc1ccccc1C(=O)Nc1ccc(Sc2c(CC)c(C)nc3ncnn23)cc1	+
NS(=O)(=O)c1ccc(Nc2ccc3cc(S(=O)(=O)N4CCCC4)ccc3n2)cc1	i
Cc1ccccc1CN1CCN(Cc2ccccc2C)S1(=O)=O	+
O=C(NC1CCCCC1)c1nc[nH]c1C(=O)NCC1CC1	i
CCOc1ccccc1NC(=O)Nc1ccc(Sc2c(CC)c(C)nc3ncnn23)cc1	i
CCCC(=O)N(Cc1nc2nc(C)cc(C)n2n1)c1ccccc1	+
CN(Cc1cc(C2CC2)on1)Cc1ncccc1C(=O)O	i
Cc1ccc(NC(=O)CN2CCN(Cc3cc(C)ccc3C)S2(=O)=O)cc1	i
CCc1c(C)nc2ncnn2c1Sc1ccccc1NC(=O)c1ccccc1C	i
O=C(CN1CCCN(Cc2ccccc2Cl)S1(=O)=O)Nc1cccc(Br)c1	i
CCc1[nH]c2c(CNC(=O)Cc3ccn(C)c3)cc(C)cc2c1C	i
CCCNC(=O)c1[nH]cnc1C(=O)NC(C)C	i
Cc1ccc(Nc2nc(N3CCN(C)CC3)nc3c2cnn3-c2ccccc2)cc1	i
COc1cc(C)c(Cl)cc1S(=O)(=O)N1CCN(c2nc(C)cc(N3CCOCC3)n2)CC1	i
COc1cccc(Cn2c(CNS(=O)(=O)c3ccc(F)cc3)nc3cccnc32)c1	i
CNC(=O)c1[nH]cnc1C(=O)NCc1ccccc1	+
CN(Cc1cn[nH]c1-c1ccc(F)cc1)C(=O)c1cccc(N)c1	i
Cc1ccc(S(=O)(=O)NCCn2c(C(F)(F)F)nc3cccnc32)cc1	i
O=S(=O)(c1ccc(Br)cc1)N1CCN(c2cc(-c3ccc(F)cc3)ncn2)CC1	i
CCc1c(C)nc2ncnn2c1Sc1ccc(NS(=O)(=O)c2ccc(OC)c(OC)c2)cc1	i
SMILES	FECH block
O=c1[nH]nc(C2CC2)n1Cc1ccc(Cl)cc1Cl	+
Cc1nc(SCC(=O)N2C[C@]3(C)C[C@H]2CC(C)(C)C3)n[nH]1	i
CCCc1c(C)nc2ncnn2c1Sc1ccc(NC(=O)Nc2cccc(OC)c2)cc1	+
CCCCOc1ccc(S(=O)(=O)N2CCN(c3nc(C)cc(N4CCCCC4)n3)CC2)cc1	i
CCc1cccc(C)c1NC(=O)CN1CCCN(Cc2ccc(C)cc2)S1(=O)=O	i
Cc1cccc(C(=O)Nc2nc3n(n2)C(c2c(F)cccc2Cl)C=C(c2ccc(Cl)cc2)N3)c1 (stereo not given)	+
Cc1cccc(C(=O)Nc2ccccc2Sc2c(C)c(C)nc3nc(-c4ccccc4)nn23)c1	i
O=C(CN1CCCN(Cc2cccc(Cl)c2)S1(=O)=O)Nc1cccc(Cl)c1	i
CC(=O)c1ccc(NC(=O)CN2CCCN(Cc3ccccc3)S2(=O)=O)cc1	i
Cc1cc(C)n2c(SCc3cc(=O)n4oc(C)cc4n3)nnc2n1	i
CCCCNC(=O)C1CCN(c2ccc(-c3ccccc3)nn2)CC1	i
Cc1ccc(NC(=O)CN2CCN(Cc3ccc(F)cc3)S2(=O)=O)cc1	i
CC(C)(C)CNC(=O)c1[nH]cnc1C(=O)NC1CCCCC1	i
NC(=O)CCn1cc(-c2ccc(F)cc2Cl)cn1	i
CCC(=O)Nc1nc2n(n1)C(c1c(F)cccc1Cl)C=C(c1ccc(Cl)cc1)N2 (stereo not given)	i
CCc1cc(Sc2ccc(NC(C)=O)cc2)n2ncnc2n1	i
CCN(CC)CCCNC(=O)C1CCN(c2ccc(-c3cccc(C)c3)nn2)CC1	+
O=C(Nc1nc2n(n1)C(c1ccc(F)cc1)C=C(c1ccccc1)N2)c1ccccc1 (stereo not given)	+
Cc1cc(C)c(NC(=O)CN2CCCN(Cc3ccccc3)S2(=O)=O)c(C)c1	i
CCc1ccc(NCc2cc(=O)n3[nH]c(NCc4ccccc4)nc3n2)cc1	i
Cc1ccc(-n2ncc3c(-n4nc(C)cc4NC(=O)CCCc4ccccc4)ncnc32)c(C)c1	i
Cc1nc(N(C)C)nc(N(C)Cc2cnn(C)c2C)c1C	i
Cc1ccc(Nc2nc(N(CCO)Cc3ccccc3)nc3c2cnn3-c2ccccc2)cc1	i
Cc1cc(C)n(CCNc2nccc(N3CCC(O)C3)n2)c(=O)n1 (stereo not given)	i
COc1ccc(NC(=O)c2cc(-c3ccc(OC)c(S(N)(=O)=O)c3)n[nH]2)cc1	i
SMILES	FECH block
CC(C)CCNS(=O)(=O)c1cc(C(=O)N2CCCC2)cs1	i
CCOC(=O)CCc1c(C)nc2nc(CNc3ccc(C)c(Cl)c3)[nH]n2c1=O	+
O=C(CN1CCN(Cc2ccc(F)cc2Cl)S1(=O)=O)Nc1ccc(F)c(Cl)c1	i
CCc1cc(Sc2ccc(NC(=O)c3ccc(OC)c(OC)c3)cc2)n2ncnc2n1	i
COc1ccc(CC(=O)Nc2cc(C)nn2-c2ncnc3c2cnn3-c2ccc(C)cc2C)cc1	i
O=c1cc(CN2CCCC2)nc2nc(NCc3ccc(F)cc3)[nH]n12	i
COc1ccccc1NCc1cc(=O)n2[nH]c(-c3ccc(C(C)(C)C)cc3)nc2n1	i
COc1ccccc1-c1cc(CNC(=O)c2c(C)nc3sccn23)on1	i
Cc1cnn(CC2CCN(S(=O)(=O)NCc3ccccc3)CC2)c1	i
Cc1ccc(C2=CC(c3ccc(Cl)cc3)n3nc(NC(=O)c4ccc(F)cc4)nc3N2)cc1 (stereo not given)	+
NS(=O)(=O)c1ccc(CCNC(=O)c2cc(-c3ccc4c(c3)OCCO4)on2)cc1	i
NS(=O)(=O)c1ccc(CCNC(=O)c2ccc(-n3nnc4cccnc43)cc2)cc1	i
C=C(C)COc1ccc(C(=O)NC(C)Cc2cnccn2)cc1 (stereo not given)	+
COc1cc(C(=O)N(Cc2nc3nc(C)cc(C)n3n2)c2cccc(C)c2)cc(OC)c1OC	i
CSc1cccc(NC(=O)CN2CCCN(Cc3cccc(C)c3)S2(=O)=O)c1	i
CC(CCc1ccccc1)NC(=O)CN1c2ccc(F)cc2-c2ccccc2S1(=O)=O (stereo not given)	+
CCCNC(=O)C1CCN(c2ccc(-c3ccccc3)nn2)CC1	i
CN(Cc1ccncc1)Cc1nc(-c2cccnc2)no1	i
COc1cccc(CN(C)C2CC(C)(C)NC(C)(C)C2)c1O	i
Cc1cc(C)cc(NC(=O)CN2C(=O)CN(C)C(=O)c3ccccc32)c1	i
CC(=O)CN(c1nc2nc(C)cc(C)n2n1)S(=O)(=O)c1ccc(C)cc1	i
CCOc1ccc(NC(=O)CN2CCCN(Cc3ccc(Cl)cc3)S2(=O)=O)cc1	+
CCc1c(C)nc2ncnn2c1Sc1ccccc1NC(=O)c1cc(OC)cc(OC)c1	i
COc1cccc(NCc2cc(=O)n3[nH]c(-c4ccccc4C)nc3n2)c1	+
CCc1cc(Sc2ccc(NC(=O)c3cc(OC)cc(OC)c3)cc2)n2ncnc2n1	i
COc1ccc(Cl)cc1NCc1cc(=O)n2[nH]c(NCc3ccccc3)nc2n1	i

Bioassay records from PubChem.
